Active and inactive are the calls of the source. The call rests on the fitted dose curve.
Experiment: qHTS drug screen for cell cycle checkpoint inhibitors in PARPi-resistant BRCA-mutant ovarian cancer cell lines. (AID 1963452)
Conditions: PEO1/OlaR viability, CellTiter-Glo luminescence, 96 h; for Z-AUC: stronger effect = lower value
Outline: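 PEO1, PEO4 and PEO1/OlaR ovarian cancer cells, 600 per well, exposed 96 h at 37C to a dilution series. Viability read by CellTiter-Glo luminescence, normalized to DMSO and empty wells; activity summarized as Z-AUC.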

[1] = measured here: PEO1 parental Z-AUC
Potency means the concentration at half of the fitted maximal effect.

SMILES	Z-AUC	Z-AUC [1]	Z-AUC (measured here: PEO4 Z-AUC)	Potency
COc1ccc(-c2c(-c3ccc(O)cc3O)n[nH]c2C)cc1	0.835 (inactive)	0.673	1.1	
Cc1ccnc(NS(=O)(=O)c2ccc(NC(=O)Nc3ccc(S(=O)(=O)Nc4nccc(C)n4)cc3)cc2)n1	-1 (inactive)	-0.318	0.813	
COc1ccccc1[C@H](c1cccc2ccccc12)[C@@](C)(C#N)C(=O)N1CCC(c2cccc(C(F)(F)F)c2)CC1	1.34 (inactive)	1.15	1.29	
CN(C(=O)c1ccc(F)cc1C(F)(F)F)C1CCN(c2nnc(-c3ccnn3C)c3ccccc23)CC1	-0.541 (inactive)	-0.599	-0.538	
Cc1cnc(Nc2ccc(OCCN3CCCC3)cc2)nc1Nc1cccc(S(=O)(=O)NC(C)(C)C)c1		-1.63	-1.56	1950 nM (active)
CCc1cc(Nc2nccc(-c3c(-c4ccc(OC)c(C(=O)Nc5c(F)cccc5F)c4)nc4ccccn34)n2)c(OC)cc1N1CCC(N2CCN(S(C)(=O)=O)CC2)CC1	-0.4 (inactive)	-0.657	-0.933	
CC1(C)Cc2c(-c3ccccc3)c(-c3ccc(Cl)cc3)c(CC(=O)O)n2C1	0.0211 (inactive)	0.818	0.66	
CCOc1ccn(-c2ccc(F)cc2)c(=O)c1C(=O)Nc1ccc(Oc2ccnc(N)c2Cl)c(F)c1	-0.773 (inactive)	-0.706	-0.86	
CCn1cc(C(=O)O)c(=O)c2cc(F)c(N3CCNC(C)C3)c(F)c21 (centres undefined)	-0.481 (inactive)	-0.703	-0.581	
CCOc1cc(N2CCC(O)CC2)ccc1Nc1ncc2c(n1)N(C)c1ccccc1C(=O)N2C	-0.264 (inactive)	0.271	0.379	
Nc1nccc(-c2ccc3noc(-c4ccc(Cl)cc4)c3c2)n1	0.305 (inactive)	0.344	0.149	
OCCC#Cc1nc(-c2ccc(F)cc2)c(-c2ccncc2)n1CCCc1ccccc1	1.23 (inactive)	0.482	0.663	
CCCC(CCC)C(=O)O	0.56 (inactive)	0.704	0.624	
Nc1ncnc2nc(-c3ccc(N4CCOCC4)nc3)cc(-c3cccc(Br)c3)c12	0.819 (inactive)	1.06	0.514	
O=C(Nc1nc2ccccc2n1CCN1CCOCC1)c1cccc([N+](=O)[O-])c1	1.54 (inactive)	1.06	1.04	
O=C(Nc1cccnc1)N1CCC(Cc2cccc(Oc3ccc(C(F)(F)F)cn3)c2)CC1	-0.589 (inactive)	-1.46	-1.18	
CCN(CC)CCCC(C)Nc1ccnc2cc(Cl)ccc12 (centres undefined)	0.106 (inactive)	0.505	0.615	
CN[C@@H](C)C(=O)N[C@H]1CCCC[C@H]2CC[C@@H](C(=O)N[C@@H](c3ccccc3)c3cn(CCCCc4ccc(CCCCn5cc([C@@H](NC(=O)[C@@H]6CC[C@@H]7CCCC[C@H](NC(=O)[C@H](C)NC)C(=O)N76)c6ccccc6)nn5)cc4)nn3)N2C1=O	1.6 (inactive)	0.404	0.201	
CC(C)(N)C(=O)N[C@H](COCc1ccccc1)C(=O)N1CCC2(CC1)CN(S(C)(=O)=O)c1ccccc12	1.64 (inactive)	1.18	1.52	
c1ccc(-c2nn3c(c2-c2ccnc4cc(OCCN5CCOCC5)ccc24)CCC3)nc1	0.744 (inactive)	0.379	0.692	
Cc1n[nH]c(C)c1Cc1sc2c(c1C(=O)N1C[C@H](O)CO1)c(=O)n(C)c(=O)n2CC(C)C	-0.106 (inactive)	-0.977	-0.228	
O=C(c1cc(Cc2n[nH]c(=O)c3ccccc23)ccc1F)N1CCN(C(=O)C2CC2)CC1	0.491 (inactive)	-0.378	0.0684	
C[C@]12CCC(=O)C=C1CC[C@@H]1[C@@H]2[C@@H](O)C[C@@]2(C)[C@H]1CC[C@]2(O)C(=O)CO	0.00041 (inactive)	0.66	-0.19	
OC[C@H](Cc1ccccc1)Nc1nc(Oc2ccc3c(c2)CCC3)nc2c1ncn2Cc1ccc(-c2ccccc2)cc1	0.712 (inactive)	0.249	0.323	
CN(C)c1ccc(C2Nc3ccc4ccccc4c3C3=C2C(=O)CC(C)(C)C3)cc1Br (centres undefined)	-0.197 (inactive)	-0.276	0.333	
NC(=O)c1ccc(-c2nc(-c3ccc4c(c3)OCCO4)c(-c3ccccn3)[nH]2)cc1	0.559 (inactive)	0.194	0.167	
O=c1[nH]c(-c2ccc(C(F)(F)F)cc2)nc2c1CSCC2	0.604 (inactive)	0.431	0.432	
CC(C)c1onc(-c2c(Cl)cccc2Cl)c1COc1ccc(/C=C/c2cccc(C(=O)O)c2)c(Cl)c1	0.394 (inactive)	-0.0133	0.0704	

From PubChem BioAssay (NCATS)
